About 7,900 targets were measured; listed, in parts, are those with a hit and a random draw of the rest. About 0.6% of all pairs of compound and target were hits. A number with no mark means an inactive call.
Legend:
Assay in all cases: log2 fold change, soluble protein after heating vs DMSO (PISA); higher = thermal stabilisation; K562 cells, 10 uM, 30 min; active = over 0.2 and 3.5 SD of the protein, either way, in both replicates (recomputed)
bafetinib = compound: Cc1ccc(NC(=O)c2ccc(CN3CC[C@H](N(C)C)C3)c(C(F)(F)F)c2)cc1Nc1nccc(-c2cncnc2)n1 [bafetinib]
Procedure, shortened: (§1)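 Soluble protein was defined as the supernatant after 21,000xg for 90 min. It came from K562 cells at 2×10^6 cells/mL given 10 μM compound for 30 min, heated in aliquots for 3 min across 48°C-58°C, pooled, and extracted in PBS with 0.5% NP-40 at 4°C, and was quantified by TMTpro 16plex LC-MS/MS with equalised channel sums. Thermal stability against control samples, from duplicates, is reported as log2 fold change.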

[1] = compound: Cc1cccc(CC(=O)N2CCc3c2ccc(-c2cn(C)c4ncnc(N)c24)c3F)n1
Procedure, shortened: as §1

nilotinib = compound: Cc1cn(-c2cc(NC(=O)c3ccc(C)c(Nc4nccc(-c5cccnc5)n4)c3)cc(C(F)(F)F)c2)cn1 [nilotinib]
Procedure, shortened: as §1

[2] = compound: Cc1nc(Nc2n[nH]c3c2CN(C(=O)N[C@H](CN(C)C)c2ccccc2)C3(C)C)c2sccc2n1
Procedure, shortened: as §1

dasatinib = compound: Cc1nc(Nc2ncc(C(=O)Nc3c(C)cccc3Cl)s2)cc(N2CCN(CCO)CC2)n1 [dasatinib]
Procedure, shortened: as §1

[3] = compound: Cc1ncc(-c2ccnc(Nc3ccc(S(C)(=O)=O)cc3)n2)n1C(C)C
Procedure, shortened: as §1

[4] = compound: Cn1cc(-c2ccc3c(c2)CCN3C(=O)Cc2cccc(C(F)(F)F)c2)c2c(N)ncnc21
Procedure, shortened: as §1

[5] = compound: Cn1cc(-c2ccc3nnc(C(F)(F)c4ccc5ncccc5c4)n3n2)cn1
Procedure, shortened: as §1

tipifarnib = compound: Cn1cncc1[C@@](N)(c1ccc(Cl)cc1)c1ccc2c(c1)c(-c1cccc(Cl)c1)cc(=O)n2C [tipifarnib]
Procedure, shortened: as §1

mubritinib = compound: FC(F)(F)c1ccc(/C=C/c2nc(COc3ccc(CCCCn4ccnn4)cc3)co2)cc1 [mubritinib]
Procedure, shortened: as §1

Chain of UniProt Q9NSI2 (Q9NSI2 whole entry, looked up): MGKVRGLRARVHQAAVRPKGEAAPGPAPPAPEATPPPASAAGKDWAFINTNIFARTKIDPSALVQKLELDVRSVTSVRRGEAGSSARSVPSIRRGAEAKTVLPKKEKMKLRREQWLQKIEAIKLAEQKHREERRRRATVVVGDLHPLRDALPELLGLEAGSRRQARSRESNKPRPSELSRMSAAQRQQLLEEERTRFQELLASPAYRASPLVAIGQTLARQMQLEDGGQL
Chain of UniProt Q8NF50 (Q8NF50 whole entry, looked up): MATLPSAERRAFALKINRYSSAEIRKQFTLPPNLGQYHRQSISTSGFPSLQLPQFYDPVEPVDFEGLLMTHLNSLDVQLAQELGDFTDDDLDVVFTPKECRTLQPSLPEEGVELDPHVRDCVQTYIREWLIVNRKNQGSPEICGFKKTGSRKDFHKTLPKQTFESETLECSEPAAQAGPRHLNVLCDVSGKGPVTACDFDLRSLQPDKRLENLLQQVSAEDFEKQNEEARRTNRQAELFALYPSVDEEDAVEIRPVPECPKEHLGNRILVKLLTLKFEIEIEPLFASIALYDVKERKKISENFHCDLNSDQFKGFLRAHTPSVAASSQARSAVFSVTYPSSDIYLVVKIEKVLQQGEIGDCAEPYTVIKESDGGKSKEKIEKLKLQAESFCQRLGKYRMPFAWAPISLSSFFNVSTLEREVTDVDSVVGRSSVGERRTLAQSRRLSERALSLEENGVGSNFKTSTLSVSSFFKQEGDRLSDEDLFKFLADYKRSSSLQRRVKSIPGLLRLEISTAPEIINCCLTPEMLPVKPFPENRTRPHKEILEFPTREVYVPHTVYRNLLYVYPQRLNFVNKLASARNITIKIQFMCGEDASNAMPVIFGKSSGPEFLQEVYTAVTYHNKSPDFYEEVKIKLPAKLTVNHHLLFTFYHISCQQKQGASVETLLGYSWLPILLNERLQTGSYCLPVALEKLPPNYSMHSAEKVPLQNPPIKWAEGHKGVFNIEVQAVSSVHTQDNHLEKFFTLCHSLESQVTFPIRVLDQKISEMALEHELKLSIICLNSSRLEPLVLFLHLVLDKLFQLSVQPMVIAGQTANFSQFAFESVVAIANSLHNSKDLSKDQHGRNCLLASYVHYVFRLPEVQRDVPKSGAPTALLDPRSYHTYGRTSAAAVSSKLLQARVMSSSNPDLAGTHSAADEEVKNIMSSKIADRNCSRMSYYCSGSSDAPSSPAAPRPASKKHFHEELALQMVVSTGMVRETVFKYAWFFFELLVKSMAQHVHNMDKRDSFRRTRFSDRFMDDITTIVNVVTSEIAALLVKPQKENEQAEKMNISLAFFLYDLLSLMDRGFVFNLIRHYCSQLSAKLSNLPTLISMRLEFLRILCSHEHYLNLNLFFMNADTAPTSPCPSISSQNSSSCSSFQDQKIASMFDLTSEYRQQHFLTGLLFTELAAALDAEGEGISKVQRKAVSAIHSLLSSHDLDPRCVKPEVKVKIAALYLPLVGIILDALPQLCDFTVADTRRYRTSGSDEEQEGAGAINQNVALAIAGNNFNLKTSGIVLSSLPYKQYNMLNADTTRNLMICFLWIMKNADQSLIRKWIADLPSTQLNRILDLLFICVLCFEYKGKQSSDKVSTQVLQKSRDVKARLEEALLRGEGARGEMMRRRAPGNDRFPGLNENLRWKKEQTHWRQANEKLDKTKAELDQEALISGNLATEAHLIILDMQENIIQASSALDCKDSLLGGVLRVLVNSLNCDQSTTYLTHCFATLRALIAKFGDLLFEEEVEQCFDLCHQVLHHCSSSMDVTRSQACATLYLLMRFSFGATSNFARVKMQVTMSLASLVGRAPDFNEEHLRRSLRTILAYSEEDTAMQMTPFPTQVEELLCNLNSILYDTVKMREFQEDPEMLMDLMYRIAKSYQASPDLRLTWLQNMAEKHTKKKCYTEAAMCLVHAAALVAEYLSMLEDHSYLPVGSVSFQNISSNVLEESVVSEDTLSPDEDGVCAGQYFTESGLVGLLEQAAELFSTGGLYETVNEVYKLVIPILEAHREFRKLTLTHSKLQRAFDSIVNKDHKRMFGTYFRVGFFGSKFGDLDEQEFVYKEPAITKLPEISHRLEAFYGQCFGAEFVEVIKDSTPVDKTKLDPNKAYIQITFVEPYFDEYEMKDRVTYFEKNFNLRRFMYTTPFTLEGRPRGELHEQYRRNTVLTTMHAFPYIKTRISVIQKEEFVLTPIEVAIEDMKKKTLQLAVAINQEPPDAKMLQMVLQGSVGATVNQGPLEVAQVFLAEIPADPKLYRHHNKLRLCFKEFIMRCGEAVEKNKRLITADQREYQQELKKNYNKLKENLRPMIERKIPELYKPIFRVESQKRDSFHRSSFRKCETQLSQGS
Chain of UniProt Q9BW60 (Q9BW60 whole entry, looked up): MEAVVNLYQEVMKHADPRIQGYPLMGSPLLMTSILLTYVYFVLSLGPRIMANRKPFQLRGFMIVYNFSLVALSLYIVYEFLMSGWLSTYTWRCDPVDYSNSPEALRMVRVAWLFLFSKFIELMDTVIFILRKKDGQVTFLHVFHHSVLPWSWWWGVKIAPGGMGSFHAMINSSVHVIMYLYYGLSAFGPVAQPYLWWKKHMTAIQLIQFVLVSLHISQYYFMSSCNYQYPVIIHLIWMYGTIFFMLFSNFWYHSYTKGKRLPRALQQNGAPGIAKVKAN
Chain of UniProt O43237 (O43237 whole entry, looked up): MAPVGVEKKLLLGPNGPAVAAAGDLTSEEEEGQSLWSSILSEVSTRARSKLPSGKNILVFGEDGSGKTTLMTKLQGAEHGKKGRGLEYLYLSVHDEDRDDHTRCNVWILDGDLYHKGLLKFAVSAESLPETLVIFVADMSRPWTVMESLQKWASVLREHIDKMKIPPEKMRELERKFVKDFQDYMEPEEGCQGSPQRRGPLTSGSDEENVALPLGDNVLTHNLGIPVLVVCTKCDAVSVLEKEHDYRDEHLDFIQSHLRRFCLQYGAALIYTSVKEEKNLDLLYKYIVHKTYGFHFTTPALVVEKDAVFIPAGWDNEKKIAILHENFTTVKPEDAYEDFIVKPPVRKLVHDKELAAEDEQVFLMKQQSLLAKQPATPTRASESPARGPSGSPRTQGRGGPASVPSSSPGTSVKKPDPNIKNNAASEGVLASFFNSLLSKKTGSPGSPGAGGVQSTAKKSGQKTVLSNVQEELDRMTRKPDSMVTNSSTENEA
Chain of UniProt Q9UJU6 (Q9UJU6 whole entry, looked up): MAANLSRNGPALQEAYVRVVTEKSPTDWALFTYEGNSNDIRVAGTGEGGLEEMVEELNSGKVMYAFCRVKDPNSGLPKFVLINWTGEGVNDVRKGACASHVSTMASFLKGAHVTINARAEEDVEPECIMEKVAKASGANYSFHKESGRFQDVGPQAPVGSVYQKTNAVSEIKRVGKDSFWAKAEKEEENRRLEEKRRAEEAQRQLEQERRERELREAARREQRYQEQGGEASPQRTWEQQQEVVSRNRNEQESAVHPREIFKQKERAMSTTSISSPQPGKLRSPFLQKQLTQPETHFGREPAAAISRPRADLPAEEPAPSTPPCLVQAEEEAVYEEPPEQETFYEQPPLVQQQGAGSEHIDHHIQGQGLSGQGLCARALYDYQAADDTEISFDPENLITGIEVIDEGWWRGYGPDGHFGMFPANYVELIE
Chain of UniProt Q58WW2 (Q58WW2 whole entry, looked up): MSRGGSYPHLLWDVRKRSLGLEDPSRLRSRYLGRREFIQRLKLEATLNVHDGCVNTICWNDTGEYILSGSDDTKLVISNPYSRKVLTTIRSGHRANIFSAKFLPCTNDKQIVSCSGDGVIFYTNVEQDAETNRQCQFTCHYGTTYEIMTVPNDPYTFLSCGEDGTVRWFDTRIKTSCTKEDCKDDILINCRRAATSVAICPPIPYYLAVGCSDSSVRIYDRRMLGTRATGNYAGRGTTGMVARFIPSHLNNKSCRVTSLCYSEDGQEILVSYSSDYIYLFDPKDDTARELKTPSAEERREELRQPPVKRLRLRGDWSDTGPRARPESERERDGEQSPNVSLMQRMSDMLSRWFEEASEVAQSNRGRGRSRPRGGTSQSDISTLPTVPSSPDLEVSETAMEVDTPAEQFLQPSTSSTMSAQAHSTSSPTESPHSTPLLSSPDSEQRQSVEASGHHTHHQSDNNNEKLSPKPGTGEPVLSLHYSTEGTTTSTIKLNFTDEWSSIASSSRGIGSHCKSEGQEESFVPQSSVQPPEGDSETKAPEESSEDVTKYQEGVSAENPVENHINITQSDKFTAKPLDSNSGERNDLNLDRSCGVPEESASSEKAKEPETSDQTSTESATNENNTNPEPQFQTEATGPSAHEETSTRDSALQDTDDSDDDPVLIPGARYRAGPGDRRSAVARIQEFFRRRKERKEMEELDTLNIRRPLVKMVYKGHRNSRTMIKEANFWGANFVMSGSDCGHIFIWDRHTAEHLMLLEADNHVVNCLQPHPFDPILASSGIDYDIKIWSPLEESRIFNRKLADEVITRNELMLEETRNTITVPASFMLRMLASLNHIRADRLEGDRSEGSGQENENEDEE
Chain of UniProt P68104 (P68104 whole entry, looked up): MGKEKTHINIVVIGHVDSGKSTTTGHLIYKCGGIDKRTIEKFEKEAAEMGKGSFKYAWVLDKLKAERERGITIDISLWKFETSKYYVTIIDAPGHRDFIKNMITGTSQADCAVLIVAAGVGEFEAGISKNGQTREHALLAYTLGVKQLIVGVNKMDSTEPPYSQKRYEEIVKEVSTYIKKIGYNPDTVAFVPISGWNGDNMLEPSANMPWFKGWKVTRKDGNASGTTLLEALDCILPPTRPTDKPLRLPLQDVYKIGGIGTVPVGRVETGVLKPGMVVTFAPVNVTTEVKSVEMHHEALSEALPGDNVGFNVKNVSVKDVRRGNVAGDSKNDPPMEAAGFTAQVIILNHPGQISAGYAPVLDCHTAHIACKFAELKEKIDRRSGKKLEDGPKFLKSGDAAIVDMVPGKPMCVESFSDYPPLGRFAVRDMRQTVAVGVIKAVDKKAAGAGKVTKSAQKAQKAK
Chain of UniProt Q6P3W2 (Q6P3W2 whole entry, looked up): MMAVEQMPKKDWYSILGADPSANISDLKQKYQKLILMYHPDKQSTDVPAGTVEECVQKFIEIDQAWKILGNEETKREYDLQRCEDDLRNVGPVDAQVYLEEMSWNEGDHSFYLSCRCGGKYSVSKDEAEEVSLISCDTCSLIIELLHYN

| Target | log2 fold change (bafetinib) | log2 fold change [1] | log2 fold change (nilotinib) | log2 fold change [2] | log2 fold change (dasatinib) | log2 fold change [3] | log2 fold change [4] | log2 fold change [5] | log2 fold change (tipifarnib) | log2 fold change (mubritinib) |
| --- | --- | --- | --- | --- | --- | --- | --- | --- | --- | --- |
| DCAF6 isoform 3 (UniProt Q58WW2) | -0.071 | 0.009 | 0.009 | 0.02 | 0.008 | -0.013 | -0.016 | 0.031 | 0.027 | 0.017 |
| DDOST (UniProt P39656) | -0.035 | -0.001 | -0.005 | 0.033 | 0.016 | -0.039 | -0.04 | 0 | 0.047 | -0.022 |
| DTNBP1 (UniProt Q96EV8) | 0.014 | 0.004 | -0.047 | -0.027 | 0.072 | 0.016 | 0.053 | 0.036 | -0.083 | -0.081 |
| ELOVL5 isoform 2 (UniProt Q9NYP7) | -0.166 | 0.124 | -0.182 | 0.021 | -0.147 | -0.054 | 0.063 | 0.011 | -0.204 | 0.068 |
| DERPC (UniProt P0CG12) | -0.06 | -0.193 | 0.044 | -0.04 | 0.227 | -0.126 | – | 0.245 | – | 0.049 |
| DNM2 isoform 4 (UniProt P50570) | 0.154 | 0.062 | -0.006 | 0.047 | -0.007 | -0.047 | 0.006 | 0.005 | – | 0.108 |
| DNTTIP2 (UniProt Q5QJE6) | 0.148 | -0.05 | 0.064 | -0.02 | 0.148 | -0.29 | -0.104 | -0.035 | 0.256 | -0.074 |
| FAM118B (UniProt Q9BPY3) | -0.083 | 0.028 | -0.114 | -0.106 | – | 0.022 | 0.014 | 0.02 | -0.083 | 0.015 |
| DNAH10 (UniProt Q8IVF4) | 0.062 | -0.052 | -0.092 | 0.037 | 0.093 | 0.043 | 0.102 | – | – | 0.154 |
| DOCK8 (UniProt Q8NF50) | -0.076 | -0.055 | 0.069 | -0.057 | 0.052 | -0.126 | -0.14 | -0.067 | – | 0.021 |
| ELOVL1 (UniProt Q9BW60) | -0.245 | 0.12 | -0.126 | 0.024 | -0.041 | -0.011 | 0.139 | -0.097 | -0.093 | 0.011 |
| EDRF1 (UniProt Q3B7T1) | -0.04 | -0.209 | – | – | -0.157 | – | -0.275 | -0.114 | – | 0.045 |
| EXOSC10 (UniProt Q01780) | -0.63 (active) | 0 | – | – | 0.017 | – | 0.152 | 0.251 | 0.195 | 0.046 |
| DEGS1 (UniProt O15121) | -0.032 | -0.029 | 0.04 | -0.021 | -0.1 | -0.031 | -0.07 | – | -0.026 | 0.087 |
| FAM160A2 isoform 2 (UniProt Q8N612) | -0.208 | -0.145 | -0.085 | 0.192 | -0.186 | -0.101 | -0.083 | 0.046 | – | 0.093 |
| CYBA (UniProt P13498) | -0.24 (active) | -0.06 | 0.01 | 0.034 | -0.077 | 0.026 | 0.002 | 0.004 | 0 | 0.006 |
| FAM207A (UniProt Q9NSI2) | 0.002 | 0.076 | -0.071 | -0.087 | 0.006 | -0.059 | – | -0.127 | 0.003 | -0.238 |
| FAM177A1 isoform 2 (UniProt Q8N128) | -0.125 | -0.007 | -0.113 | 0.005 | -0.098 | -0.044 | 0.038 | -0.005 | -0.01 | 0.004 |
| EGR1 (UniProt P18146) | -0.257 | 0.141 | -0.001 | -0.352 | – | -0.295 | -0.24 | -0.106 | 0.139 | -0.121 |
| DMAC1 (UniProt Q96GE9) | -0.138 | -0.047 | -0.083 | 0.067 | 0.118 | -0.007 | -0.014 | 0.095 | -0.156 | 0.085 |
| DAB2 (UniProt P98082) | -0.041 | 0.085 | -0.152 | 0.002 | -0.178 | -0.098 | 0.01 | -0.007 | -0.042 | -0.024 |
| CTSH (UniProt P09668) | -0.071 | -0.034 | 0.166 | 0.03 | 0.084 | -0.041 | 0.055 | 0.056 | 0.09 | -0.063 |
| DSN1 (UniProt Q9H410) | 0.063 | – | 0.082 | -0.217 | -0.242 | 0.104 | 0.041 | 0.059 | 0.027 | -0.03 |
| EXOC5 (UniProt O00471) | -0.016 | 0.061 | -0.109 | -0.258 | -0.1 | -0.078 | 0.022 | 0.026 | -0.076 | 0.039 |
| DBNL isoform 3 (UniProt Q9UJU6) | 0.048 | -0.007 | -0.05 | -0.071 | -0.098 | -0.013 | -0.003 | 0.057 | -0.096 | 0.032 |
| DNAJC24 (UniProt Q6P3W2) | -0.079 | – | 0.019 | -0.054 | 0.053 | 0.016 | -0.1 | -0.201 | 0.084 | 0.06 |
| EEF1A1 (UniProt P68104) | -0.114 | – | 0.042 | -0.113 | -0.116 | 0.001 | 0.044 | -0.063 | -0.057 | -0.033 |
| ECPAS (UniProt Q5VYK3) | 0.031 | 0.105 | -0.067 | -0.038 | -0.255 (active) | 0.077 | -0.011 | -0.043 | -0.202 | 0.021 |
| DYNC1LI2 (UniProt O43237) | -0.041 | -0.004 | 0.109 | 0.015 | -0.068 | 0.125 | -0.184 | 0.052 | -0.01 | 0.024 |
